Where “and” joins values, the source holds several entries; their conditions need not be identical. Equal entries are not always repeated. Structures can show the parent of a compound that is named as a salt.
What was measured:
Experiment in all cases: cell viability relative to vehicle control; higher = less cytotoxic
Conditions in all cases: 10 µM
[1] = test system: K562
Summary of the method: (§1)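 Screening covered the Selleck bioactive, kinase and epigenetic probe libraries, less identity-inconsistent compounds, on CRISPR-edited mutant clones and isogenic wild-type clones of four leukaemia lines. Cells, at 2000 per well in 50 µL medium, received a single 10 µM acoustically dispensed dose. After 48 h the supernatant was removed and CellTiter-Glo luminescence was read. Viability was analysed in Genedata Screener as percent of the on-plate vehicle control.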

[2] = test system: MARIMO
Summary of the method: as §1

[3] = test system: MOLM14
Summary of the method: as §1

[4] = test system: OCI-AML2
Summary of the method: as §1

| Compound | cell viability ([1]; SRSF2 genotype: SRSF2 P95H/wt) | cell viability ([1]; SRSF2 genotype: SRSF2 wt/wt) [%] | cell viability ([2]; SRSF2 genotype: SRSF2 P95H/wt) [%] | cell viability ([2]; SRSF2 genotype: SRSF2 wt/wt) [%] | cell viability ([3]; SRSF2 genotype: SRSF2 P95H/wt) [%] | cell viability ([3]; SRSF2 genotype: SRSF2 wt/wt) [%] | cell viability ([4]; SRSF2 genotype: P95H/wt) [%] | cell viability ([4]; SRSF2 genotype: wt/wt) [%] |
| --- | --- | --- | --- | --- | --- | --- | --- | --- |
| Cc1cc(C)c(/C=C2\C(=O)Nc3ccccc32)[nH]1 [Semaxanib (SU5416)] | 102% and 103% | 105 | 88.3 | 97.4 | 20 | 19.8 | 28.1 | 39.9 |
| C[C@]12C=CC(=O)C=C1CC[C@@H]1[C@@H]2C(=O)C[C@@]2(C)[C@H]1CC[C@]2(O)C(=O)CO [Prednisone (Adasone)] | 102% and 107% | 95.5 | 104 | 101 | 108 | 107 | 106 | 110 |
| N[C@@H](Cc1cc(I)c(Oc2cc(I)c(O)c(I)c2)c(I)c1)C(=O)O [Levothyroxine sodium] | 89.6% and 92.8% | 106 | 102 | 104 | 92.9 | 101 | 100 | 94.3 |
| CCCCCCCCCCCC(=O)O [Lauric Acid] | 91.8% and 82.9% | 85.7 | 89.8 | 101 | 92.6 | 92.1 | 94.9 | 96.1 |
| C[C@@]12CC[C@@H]3[C@@](CC[C@H]4[C@@]3(C)CCC[C@@]4(C)C(=O)O)(CC1=O)C2 [Iso-Steviol] | 100% and 92.9% | 96.7 | 99.4 | 107 | 95 | 94.7 | 88.3 | 101 |
| COc1ccc(CCC(=O)N(c2nccc3ccccc23)[C@@H]2CCCNC2)cc1 | 91.8% and 90.5% | 85.2 | 79 | 93.4 | 80.5 | 85.3 | 91 | 91.2 |
| C[C@@H]1COCCN1c1cc(C2(S(C)(=O)=O)CC2)nc(-c2cccc3[nH]ccc23)n1 | 8.63% and 11.6% | 8.6 | 20.2 | 18 | 22.2 | 7.72 | 16.2 | 18.7 |
| COc1cc(OC)c2c(=O)[nH]c(-c3cc(C)c(OCCO)c(C)c3)nc2c1 | 81.8% and 87.1% | 87.5 | 80.1 | 71.1 | 77.8 | 81.3 | 79 | 86 |
| COc1ccc(OC)c(C2C(C#N)=C(N)Oc3n[nH]c(-c4ccc5ccccc5c4)c32)c1 (stereo not drawn) | 104% and 111% | 105 | 98.9 | 99 | 98.7 | 102 | 105 | 106 |
| O=C(Nc1ncc([N+](=O)[O-])s1)c1ccccc1O [Tizoxanide] | 82% and 82.9% | 88.8 | 90.3 | 94.2 | 96.9 | 100 | 91.2 | 96.1 |
| O=C(NC[C@H](O)CN1CCc2ccccc2C1)c1cc(NC2COC2)ncn1 | 95.9% and 92.8% | 95.6 | 87.6 | 98.1 | 88.8 | 92.6 | 76.3 | 77.1 |
| CC1(C)[C@@H](O[C@H]2O[C@H](C(=O)O)[C@@H](O)[C@H](O)[C@H]2O[C@@H]2O[C@H](C(=O)O)[C@@H](O)[C@H](O)[C@H]2O)CC[C@]2(C)[C@H]3C(=O)C=C4[C@@H]5C[C@@](C)(C(=O)O)CC[C@]5(C)CC[C@@]4(C)[C@]3(C)CC[C@@H]12 [Diammonium Glycyrrhizinate] | 98.9% and 104% | 99.1 | 101 | 99.7 | 100 | 103 | 101 | 114 |
| CCOc1cc(CC(=O)N[C@@H](CC(C)C)c2ccccc2N2CCCCC2)ccc1C(=O)O [Repaglinide] | 105% and 100% | 97.6 | 103 | 101 | 102 | 101 | 108 | 116 |
| CC(C)c1cc2c(c(O)c1O)[C@@]13CCCC(C)(C)[C@@H]1C[C@@H]2OC3=O [Carnosol] | 43.3% and 33.8% | 61.7 | 4.39 | 0.77 | 6.11 | 5.25 | 5.94 | 1.96 |
| N#Cc1cnc(Nc2cc(NC[C@H]3CNCCO3)c(C(F)(F)F)cn2)cn1 | 19% and 24.2% | 13.3 | 44.5 | 54.4 | 16.4 | 10.3 | 14.5 | 14.1 |
| CCCNC[C@]1(O)[C@H](C)O[C@@H](O[C@H]2[C@H](C)[C@@H](O[C@@H]3O[C@H](C)C[C@H](N(C)C)[C@H]3O)[C@](C)(O)C[C@@H](C)CN[C@H](C)[C@@H](O)[C@](C)(O)[C@@H](CC)OC(=O)[C@@H]2C)C[C@@]1(C)OC [Tulathromycin A] | 101% and 105% | 104 | 101 | 107 | 100 | 106 | 99.9 | 99 |
| C/C=C(/C)C(=O)O[C@H]1c2cc(OC)c(OC)c(OC)c2-c2c(cc3c(c2OC)OCO3)C[C@H](C)[C@]1(C)O [Schisantherin B] | 98.1% and 96.8% | 93.7 | 93 | 94.1 | 82.8 | 92.6 | 97.1 | 97 |
| OCC(O)C(O)C(O)C(O)CO (stereo not drawn) [Dulcitol] | 102% and 104% | 99.7 | 105 | 107 | 99.9 | 106 | 105 | 103 |
| O=C(O)CC1CC(c2ccccc2)=NO1 (stereo not drawn) | 108% and 104% | 103 | 97 | 110 | 97.4 | 99.7 | 89.5 | 95.5 |
| O=[N+]([O-])c1ccc2c(c1)S(=O)(=O)C=C2 [Stattic] | 8.02% and 0.43% | 0.74 | 0.14 | 0.16 | 0.12 | 0.25 | 0.06 | 0.06 |
| Cc1c(Cn2c(C)nc3c(C(=O)O)cc(N4CCOCC4)cc32)cccc1C(F)(F)F | 104% and 97.4% | 108 | 105 | 105 | 83.2 | 89.7 | 92.7 | 95.2 |

| Compound | cell viability ([1]; SRSF2 genotype: SRSF2 P95H/wt) | cell viability ([1]; SRSF2 genotype: SRSF2 wt/wt) [%] | cell viability ([2]; SRSF2 genotype: SRSF2 P95H/wt) [%] | cell viability ([2]; SRSF2 genotype: SRSF2 wt/wt) [%] | cell viability ([3]; SRSF2 genotype: SRSF2 P95H/wt) [%] | cell viability ([3]; SRSF2 genotype: SRSF2 wt/wt) [%] | cell viability ([4]; SRSF2 genotype: P95H/wt) [%] | cell viability ([4]; SRSF2 genotype: wt/wt) [%] |
| --- | --- | --- | --- | --- | --- | --- | --- | --- |
| NCCCCCNCC12CC3CC(CC(C3)C1)C2 [IEM 1754 dihydrobroMide] | 102% and 104% | 95 | 104 | 105 | 103 | 102 | 91.4 | 100 |
| O=C([O-])c1ccccc1O.[Na+] [Sodium salicylate] | 93.7% and 88.7% | 85.5 | 94.4 | 97 | 97 | 94.1 | 91.2 | 98 |
| O=c1cc(-c2ccc(O)cc2)oc2cccc(O)c12 [4',5-Dihydroxyflavone] | 89.4% and 86% | 89.7 | 84.4 | 84.6 | 64.3 | 72.5 | 66.4 | 69.4 |
| O=C(CCc1ccc(O)cc1)c1c(O)cc(O[C@@H]2O[C@H](CO)[C@@H](O)[C@H](O)[C@H]2O)cc1O [Trilobatin] | 96.2% and 98.8% | 96.8 | 99.7 | 105 | 89.2 | 98.9 | 92.6 | 106 |
| Nc1nccc(Oc2ccc3c(C(=O)Nc4cccc(C(F)(F)F)c4)cccc3c2)n1 | 86.8% and 94.3% | 87.9 | 109 | 125 | 93.6 | 102 | 94.8 | 106 |
| CC(C)=CCc1cc2c(cc1O)O[C@H](c1ccc(O)cc1)CC2=O [Bavachin] | 95.2% and 87.3% | 100 | 96.5 | 99.5 | 111 | 109 | 101 | 114 |
| CC[C@@]1(O)C(=O)OCc2c1cc1n(c2=O)Cc2cc3cc(O)ccc3nc2-1 [Hydroxy Camptothecine] | 10.4% and 26.6% | 9.83 | 4.88 | 4.13 | 0.53 | 0.32 | 0.49 | 2.23 |
| CC1(C)S[C@@H]2[C@H](NC(=O)C(C(=O)O)c3ccccc3)C(=O)N2[C@H]1C(=O)O (stereo partly drawn) [Carbenicillin disodium] | 93.2% and 88.7% | 97.2 | 90.3 | 98.8 | 98.6 | 95.4 | 95 | 93 |
| C=C(CCC=C(C)C)[C@H]1CC[C@]2(C)[C@@H]1[C@H](O)C[C@@H]1[C@@]3(C)CC[C@H](O[C@@H]4O[C@H](CO)[C@@H](O)[C@H](O)[C@H]4O[C@@H]4O[C@H](CO)[C@@H](O)[C@H](O)[C@H]4O)C(C)(C)[C@@H]3CC[C@]12C [Ginsenoside Rk1] | 107% and 97.8% | 107 | 105 | 104 | 108 | 104 | 100 | 104 |
| C[N+](C)(C)CC(O)CC(=O)[O-] (racemic) [DL-Carnitine hydrochloride] | 101% and 105% | 98.8 | 98.4 | 106 | 98.1 | 103 | 102 | 101 |
| CC(C)CCNC(=O)[C@H](CC(C)C)NC(=O)[C@H]1O[C@@H]1C(=O)O [Loxistatin Acid (E-64C)] | 107% and 106% | 100 | 102 | 104 | 101 | 104 | 106 | 105 |
| CCNC(=O)c1noc(-c2cc(Cl)c(O)cc2O)c1-c1ccc(OC)cc1 | 20.7% and 32.8% | 25.5 | 31.9 | 25.1 | 2.02 | 2.25 | 16.2 | 20.2 |
| Cn1cnc2c(F)c(Nc3ccc(Br)cc3Cl)c(C(=O)NOCCO)cc21 [AZD6244 (Selumetinib)] | 79% and 92.2% | 75.3 | 37.5 | 36.3 | 44.6 | 31.3 | 39.6 | 43.6 |
| CN(c1ccccc1CNc1nc(Nc2ccc3c(c2)CC(=O)N3)ncc1C(F)(F)F)S(C)(=O)=O | 17% and 28.3% | 16.4 | 8.93 | 3.27 | 0.69 | 0.39 | 1.33 | 13.7 |
| CCN(CC)C(=O)/C(C#N)=C/c1cc(O)c(O)c([N+](=O)[O-])c1 [Entacapone] | 101% and 105% | 107 | 101 | 102 | 102 | 102 | 114 | 97.4 |
| CO[C@H]1/C=C/O[C@@]2(C)Oc3c(C)c(O)c4c(O)c(c(/C=N/N5CCN(C6CCCC6)CC5)c(O)c4c3C2=O)NC(=O)/C(C)=C\C=C\[C@H](C)[C@H](O)[C@@H](C)[C@@H](O)[C@@H](C)[C@H](OC(C)=O)[C@@H]1C [Rifapentine] | 87.7% and 92.5% | 87.4 | 78.3 | 109 | 56.2 | 67 | 56.1 | 57.2 |
| Cc1cc(Nc2cc(Cl)nc(Oc3ccc([N+](=O)[O-])cc3)n2)n[nH]1 [Autophinib] | 30.5% and 32.9% | 31.3 | 33.4 | 53.3 | 29.9 | 14.5 | 50 | 47.9 |
| CC(C)C[C@H](NC(=O)[C@H](Cc1ccccc1)NC(=O)c1cnccn1)B(O)O [Bortezomib (Velcade)] | 1.99% and 2.21% | 1.46 | 0.39 | 0.93 | 0.29 | 0.31 | 0.19 | 0.25 |
| Cc1ncc(CO)c(CO)c1O [Pyridoxine] | 98.2% and 103% | 97.3 | 107 | 96.3 | 101 | 102 | 106 | 99.6 |
| NS(=O)(=O)c1ccc(NC(=O)Nc2ccc(F)cc2)cc1 | 99.9% and 107% | 107 | 115 | 113 | 110 | 108 | 99.6 | 95 |

— the supplement of paper PMC10981050
